High-throughput results as filed in PubChem BioAssay.
Only some compounds are listed: those with a hit (about 21% of all), similar ones and a draw of the others.
Cycloheximide cs = affects cycloheximide protein synthesis inhibition readout, counter-screen | cell reporter, cycloheximide protein synthesis inhibition counterscreen | max response, % | 300,000 compounds, 12% hits; in the data active = max response mostly above about 13%, no sharp cut-off; inactive = mostly below about 14%; note: read at 38.3 µM for the half of the compounds with a filed dose; 0% is about no effect
Pf growth 48h = inhibits P. falciparum growth in the first generation, 48 h; Potency, µM (titrated, usually from 28.7 µM), without a hit: at the highest dose activity change, negative = inhibition, actives largely listed as inhibitors; P. falciparum luciferase growth in erythrocytes, 48 h; AID 504832; 310,000 compounds, 5.9% hits; note: potency is the fitted concentration of half-maximal effect; % is set by controls: 0 for no effect and ±100 for the full control effect
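Luciferase-expressing P. falciparum in infected erythrocytes (2% hematocrit, 0.1% parasitemia final) in RPMI 1640/0.5% Albumax were exposed to compound for 48 hours at 37 C, 5% CO2; growth read as luminescence.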
Shiga inhibitor = Shiga toxin inhibition; inhibition, % at 38.7 µM; Vero cells, Shiga toxin protein synthesis inhibition reporter; 290,000 compounds, 9.2% hits; in the data active = inhibition mostly above about 28%, no sharp cut-off; inactive = mostly below about 43%; note: 0% is about no effect
Pf growth 96h = P. falciparum growth inhibition at 96 hours | AID 504834 | P. falciparum luciferase reporter growth, 96 h | Potency, µM (top dose mostly 28.7 µM), inactives show at the top dose activity change, negative = inhibition, hits mostly inhibitors | 320,000 compounds, 6.9% hits; note: potency is the fitted concentration of half-maximal effect; % is set by controls: 0 for no effect and ±100 for the full control effect
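Parasite growth measured via integrated firefly luciferase reporter in P. falciparum. Infected erythrocytes at 2% hematocrit, 0.05% parasitemia final were treated 96 hours at 37 C under 5% CO2, and luminescence was read.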
* = called active by the depositor; ? = inconclusive; · = no result shown; + = active, no number. Unless noted, calls come from the whole dose curve; as a rule, active = well fitted inhibition curve with a large enough effect; inconclusive = small, poorly fitted or top-dose-only effect, or another doubt; inactive = no such curve, though single readings can be large or run the other way.

SMILES	Cycloheximide cs	Pf growth 48h	Shiga inhibitor	Pf growth 96h
C1CCC2(CC1)C1=C(CCCC1)Nc1nnnn12	-6.0	1.1%	-13.8	-10.2%
COC(=O)c1ccccc1NC(=O)/C=C/c1cc(OC)c(OC)c(OC)c1	-1.8	·	-10.2	?
CN1C(N)=NC(=O)/C1=C\c1ccc(Br)cc1	13.3*	1.3%	40.6	-15.0%
Cc1ccc(-c2nc(CN3CCCCC3c3cccc(F)c3)c(C)o2)o1 (stereo unspecified)	-2.7	?	8.7	-13.0%
COc1ccc(C(=O)NCc2nnc(SCC(=O)NC3CCCCC3)o2)cc1	-8.9	8.2%	6.3	-23.4%
COc1cc(NC(=O)NNC(=O)c2cc3occc3n2C)cc(OC)c1OC	-6.0	15.4%	-5.9	28.7%
CC(NCc1ccc(Cl)cc1)C(O)c1ccccc1 (stereo unspecified)	1.0	2.62µM*	-11.4	3.7µM*
COc1cccc(-n2c(C)cc(/C=C3\C(=N)N4N=C(CC(=O)N5CCOCC5)SC4=NC3=O)c2C)c1	-5.1	12.6%	1.6	-16.2%
COc1ccc(Cn2c(C)nc3oc4cc(OC)ccc4c(=O)c3c2=O)cc1	-8.0	?	-13.5	?
CC(C)(CNC(=O)c1ccc(-c2cccc(C(F)(F)F)c2)o1)N1CCOCC1	·	?	·	-9.2%
O=C(CSc1nnc(-c2ccccc2F)o1)N1CCCC1	26.3*	39.7%	85.7*	-7.2%
Cc1cc2ccccn2c1C(=O)Nc1ccc(Cl)cc1	17.6*	152.1%	73.4*	157.6%
Cc1ccc(C)c2c3c([nH]c12)-c1nonc1CC3	-5.2	·	-13.3	-24.5%
O=C(CCl)NCCCCCCCCCNC(=O)CCl	0.9	1.85µM*	14.4	1.47µM*
CCC(C)Nc1nc2c(c(=O)[nH]c(=O)n2C)n1CCCc1ccccc1 (stereo unspecified)	-1.1	-7.9%	-5.9	4.15µM*
CC1CCN(CCC(=O)N/N=C/c2ccc([N+](=O)[O-])cc2)CC1	-7.9	-8.7%	8.1	27.6%
Cc1ccccc1C(=O)Nc1ccnn1C1CCN(C(=O)c2ccoc2)CC1	-3.9	34.9%	-1.7	1.5%
C(=N\c1nc2ccccc2[nH]1)/c1cccs1	4.4	28.9%	27.0	10.4µM*
OCC(CBr)(CBr)CBr	·	44.7%	·	68.5%
Cc1c(Cl)cccc1NC(=S)N(Cc1cccnc1)Cc1ccccc1Cl	-1.9	?	-12.4	13.2%
COc1cccc(CNC(=O)CCC(=O)N2CCOCC2)c1	·	-2.7%	·	6.4%
Nc1c(C(=O)OCc2ccccc2)c2nc3ccccc3nc2n1Cc1cccs1	0.4	·	-8.4	14.7µM*
CCC(=O)N1N=C2C3CCN(CC3)C2C1c1ccccc1 (stereo unspecified)	-2.6	8.0%	-7.5	-2.3%
c1csc(-c2nn3c(C4COc5ccccc5O4)nnc3s2)c1 (stereo unspecified)	36.1*	?	45.0*	·
COc1ccc(S(=O)(=O)N2CCCCCC2)cc1C(=O)N1CCN(c2ccccc2O)CC1	·	2.33µM*	·	4.65µM*
SMILES	Cycloheximide cs	Pf growth 48h	Shiga inhibitor	Pf growth 96h
O=C(COc1cc(Cl)c(Cl)cc1Cl)Nc1cccc(O)c1	38.1*	-53.2%	115.1*	-100.1%
CCc1ccc2oc(-c3ccc(OC)cc3)cc(=Nc3cccc(C(=O)O)c3)c2c1	58.3*	330.9%	136.9*	?
NC(=O)c1cc(-c2csc(NCCc3ccccc3)n2)ccc1O	-5.3	-16.4%	18.3	?
O=C(c1cnn(-c2ccccc2)c1)c1cc(Br)ccc1O	·	?	·	-84.2%
COc1ccc(N(C(=O)CNC(=O)c2cccs2)C(C(=O)NCC2CCCO2)c2ccccc2)cc1OC (stereo unspecified)	-1.3	34.5%	-1.0	-103.0%
CCOC(=O)CCCn1ncn2c(cc3occc32)c1=O	54.6*	·	62.8	?
CCOc1ccc2[nH]c(C(=O)N/N=C/c3ccc(OC)cc3)cc2c1	-1.2	-20.1%	9.9	-20.4%
Cc1occc1C(=O)NNC(=S)NC(=O)COc1ccc(Cl)cc1Cl	25.9*	3.3%	42.4	-0.2%
CCOC(=O)CN(C(=O)CSc1nnc(CNc2ccc(C)cc2C)n1CC)c1ccccc1	5.9	?	-10.8	9.28µM*
COCCCn1c(C(=O)NCCN2CCOCC2)cc2c(=O)n3ccccc3nc21	7.5	2.4%	-12.4	50.7%
COc1cc(OC)cc(C(=O)N2CCC(n3c(C)nc4cc(F)ccc43)CC2)c1	-1.9	·	-11.2	13.1µM*
Cc1occc1-c1nnc(SCC(=O)c2ccc(Cl)cc2)n1C	12.5	-0.9%	36.5	·
Cc1ccc2cccc(OCc3nnc(SCC(=O)O)n3C)c2n1	-1.7	-1.1%	-5.5	52.8%
CC[n+]1c(/C=C/N(C)c2ccccc2)oc2ccccc21	-1.9	0.928µM*	-4.7	-14.2%
CCOC(=O)C1=C(COC(=O)c2cc(Br)c(Br)s2)NC(=O)NC1C (stereo unspecified)	·	5.5%	·	5.1%
CC(C)(C)CN1CCN(CC#Cc2ccccc2)CC1CCO (stereo unspecified)	16.8*	14.4%	33.9	?
CCCCC1=NN(C(=O)c2cocc2C)C(O)(C(F)(F)F)C1 (stereo unspecified)	20.4*	-21.8%	32.3*	-11.4%
O=C(COC(=O)c1ccc(O)cc1)c1ccc(S(=O)(=O)N2CCCCC2)cc1	·	2.94µM*	·	?
CC(=O)N1CC2([N+](=O)[O-])CN(C(C)=O)CC([N+](=O)[O-])(C1)C2(C)C	-3.5	4.6%	-8.2	4.4%
COC(=O)C(Cc1ccccc1)NC(=O)CNC(=O)c1ccccc1OC (stereo unspecified)	12.5	16.3%	-8.7	15.7%
O=C(CNC1=NCCC1)c1ccc(Cl)cc1	-1.8	?	-4.4	11.7µM*
COC(=O)C1CN(C(=O)COc2ccc(Cl)c(C)c2)c2ccccc2O1 (stereo unspecified)	-3.2	?	20.8	-0.9%
Cn1c(CNC(=O)c2ccc3c(c2)OCO3)nnc1SCC(=O)Nc1ccccc1F	0.6	0.4%	-3.3	0.0%
O=c1c(/C=N/N2CCOCC2)c(O)n(-c2ccccc2)c(=S)n1-c1ccccc1	16.8*	-21.2%	-32.3	2.7%
Cc1cc(Cl)c(OCCOCCN2CCN(C)CC2)c(Br)c1	1.5	0.0%	·	32.1%
C=CCSc1n[nH]c(-c2ccc(OCCCC)cc2)n1	41.3*	?	16.9*	·
Cn1c(CO)cnc1SCC(=O)c1ccc(F)cc1	23.7*	58.2%	75.0*	33.7%
Cc1ccc(NC(=O)c2c(C)nc3ccccn23)cc1C	41.2*	385.3%	56.9*	256.0%
CSCCC(N)C(=O)O (stereo unspecified)	-1.2	-5.4%	20.7	-5.1%
